Bioassay records: PubChem, National Center for Advancing Translational Sciences (NCATS)
Compounds with a hit are over-represented: about 2.6% of the library has one in this group of screens.
ClpP mod: qHTS Assay for Activators of ClpP; Potency, µM (titrated, usually from 57.5 µM), for the others: at the top dose activity change, negative = active; AID 651965, 2013; ATP-dependent Clp protease proteolytic subunit (Bacillus subtilis (strain 168)), P80244; purified B. subtilis ClpP, FRET peptide cleavage, 20 min; 1.9% of 340,000 active; active means well fitted falling curve with a large enough effect; inconclusive means small, poorly fitted or top-dose-only effect; inactive means no such curve, though single readings can be large or run the other way; further: potency means the concentration at half of the fitted maximal effect; the source files actives as falling curves though it sought activators and does not explain the sign; nearly all actives have a fitted effect of over 65% in size
Target sequence (P80244 whole entry, looked up): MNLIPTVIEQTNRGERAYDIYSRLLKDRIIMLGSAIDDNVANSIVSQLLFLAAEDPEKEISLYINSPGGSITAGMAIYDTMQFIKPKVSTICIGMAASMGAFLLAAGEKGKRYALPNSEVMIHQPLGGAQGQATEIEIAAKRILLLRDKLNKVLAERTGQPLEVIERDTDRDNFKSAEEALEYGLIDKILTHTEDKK
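Purified B. subtilis ClpP, 10 microg/mL final in Tris/HCl pH8 with KCl, BSA, glycerol and Tween-20, cleaved an Abz/nitrotyrosine-quenched decapeptide. Fluorescence (ex 320, em 430) was read at 0 and 20 min at room temperature. Delta was normalized to 5.8 microM ADEP and DMSO/no-enzyme controls.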
p53 reactivator: restores transcriptional activity of mutant p53; H1299 p53-A138V BP100-luciferase reporter, luminescence, 24 h; 0.063% of 320,000 active; AID 504706; Potency, µM (titrated, usually from 92.2 µM), for the others: at the top dose activity change, positive = activation, most hits filed as activators; active means well fitted activation curve with a large enough effect; inconclusive means small, poorly fitted or top-dose-only effect; inactive means no such curve, though single readings can be large or run the other way; further: potency means the concentration at half of the fitted maximal effect; % of control where 0% means no effect; nearly all actives have a fitted effect of over 45% in size
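H1299 (p53-null), stable ts p53-A138V + BP100-Luc; 1000 cells/well, Opti-MEM/10% FBS; cpd 4 pt, 1:5; 24 h, 37 deg C, 5% CO2; detection reagent 10 min RT; luminescence.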
TRPV1 PAM: human TRPV1 potentiation | Q8NER1 | TRPV1-expressing cells, Fluo-8 calcium influx, capsaicin EC20 potentiation | potentiation, % at 8.33 µM | 0.02% of 320,000 active | AID 540277; in the data active means potentiation above about 80%; inconclusive means between about 30% and that limit; further: 0% is about no effect
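Cells expressing TRPV1 were dye-loaded with Fluo-8 and read kinetically: 10 s baseline, 3 min after compound (agonist portion), then 2 min after EC20 capsaicin (allosteric enhancer portion). Calcium-bound dye fluorescence at 480/520 nm.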
KCNH2 WT inh: blocks the wildtype human KCNH2 potassium channel. activity change, % at 1.84 µM. Q12809. 0.37% of 340,000 active. U2OS, BacMam KCNH2, thallium flux FluxOr; active compounds read low;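 active means maximum activity change below -70%; inconclusive means maximum activity change between -70% and -50%; inactive means maximum activity change above -50%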; further: on the % scale 0 is the no-effect control and ±100 the full control effect
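U2OS cells were transduced with wild-type KCNH2 virus (2.03 x 10^8 / mL) for 4 h at room temperature, then cultured overnight at 37 C. Thallium flux was read with FluxOr dye. Rate constants were normalized to DMSO controls.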
KCNH2 3.1 inh: KCNH2 3.1 (human) potassium channel inhibition | 0.95% of 340,000 active | U2OS KCNH2 3.1, thallium flux FluxOr; active compounds read low | activity change, % (tested at about 1.8 µM);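 active means maximum activity change below -70%; inconclusive means maximum activity change from -70% to -50%; inactive means maximum activity change above -50%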;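 further: thallium influx rate constant from kinetic fluorescence after stimulation buffer; on the % scale 0 is the no-effect control and ±100 the full control effect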
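Steps: virus added to U2OS suspension (4 h, RT, dark); medium with 10% FBS added, cells plated, 37 C overnight; FluxOr/Red40 loading buffer 45 min RT; stimulation buffer, 2 min kinetic read; rate constant normalized.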
TRPV1 agonist: human TRPV1 agonism | Q8NER1 | TRPV1-expressing cells, Fluo-8 calcium influx, agonist mode | activation, % at 8.33 µM | 0.19% of 320,000 active | AID 540275; in the data active means activation above about 80%; inconclusive means between about 30% and that limit; further: 0% is about no effect
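Cells expressing TRPV1 were dye-loaded with Fluo-8 and read kinetically: 10 s baseline, 3 min after compound (agonist portion), then 2 min after EC20 capsaicin (allosteric enhancer portion). Calcium-bound dye fluorescence at 480/520 nm.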
* marks the source's active call; other numbers are inactive results; ? = inconclusive; · = no result given.

SMILES	ClpP mod	p53 reactivator	TRPV1 PAM	KCNH2 WT inh	KCNH2 3.1 inh	TRPV1 agonist
COCCNc1nc(NCc2cc(-c3ccc(OC)cc3)no2)c2sccc2n1	-7%	·	·	·	·	·
O=C(Cc1ccccc1)Nc1ccc2oc(=O)ccc2c1	-1%	-2%	12	1	-7	1
CCOC(=O)/C(=C/C=C1\Sc2cc(C)c(C)cc2N1CC)C(C)=O	6%	0%	-5	-15	21	106*
Cc1cc(C)c(C#N)c(N2CCOCC2)n1	25µM*	-8%	-12	11	7	10
COc1ccc(C(=O)NCc2ccccn2)cc1	-2%	9%	-6	4	-6	2
C=CCN1C(=O)S/C(=C/c2ccc(Sc3nc4ccccc4[nH]3)o2)C1=O	1%	8%	-21	-5	-16	?
CCC(C)c1ccccc1OCC(=O)Nc1ccc(S(=O)(=O)Nc2cc(C)on2)cc1 (configuration not stated)	0%	·	·	·	·	·
Oc1ccc2ccccc2c1C=Nc1ccc(Cl)cn1	·	5%	?	5	-114*	-1
COc1ccc(CN2CCN(Cc3ccc(C(F)(F)F)cc3)CC2)c(OC)c1	-1%	-2%	5	-41	-101*	7
COC(=O)c1ccc2c(c1)C(=O)/C(=C/c1ccc(C)cc1)O2	28µM*	10%	6	3	5	-1
C[C@@H]1CN([C@@H](C)CO)S(=O)(=O)c2ccc(Br)cc2O[C@H]1CN(C)C(=O)c1ccccc1	-1%	·	·	-11	11	·
O=S1(=O)CCOC[C@H](c2ccccc2)N1Cc1ccc(Cl)c(Cl)c1	1%	·	·	·	·	·
COc1cc2nc(N3CCN(C)CC3)nc(NC3CCN(Cc4ccccc4)CC3)c2cc1OC	4%	·	·	·	·	·
COc1ccc(CCNC(=O)CCCOc2cccc(C)c2C)cc1OC	1%	-5%	13	-3	2	83*
CCOc1ccc(NC(=O)CC2C(=O)N(c3ccc(C)cc3)C(=O)N2C2CCCCC2)cc1 (configuration not stated)	-1%	·	·	·	·	·
CCCC[n+]1c(/C=C/c2ccc(N(C)C)cc2)sc2ccccc21	-1%	·	·	·	·	·
COc1ccccc1C(=O)N/N=C(\C)c1ccc(NC(=O)C2CC2)cc1	28µM*	-5%	-2	5	11	0
CCCCCC1CC1C(=O)N/N=C/c1ccc(N(C)C)cc1 (configuration not stated)	35µM*	3%	-22	-2	-11	10
OC(c1ccc(F)c(F)c1)c1nc(-c2ccc(Cl)cc2)cs1 (configuration not stated)	0%	·	·	·	·	·
CCC(=O)N1c2ccccc2CC1C(=O)NCc1cc(Br)ccc1OC (configuration not stated)	2%	·	·	·	·	·
COc1ccc2oc(=O)c(C(=O)NCC3CCCO3)cc2c1 (configuration not stated)	28µM*	?	?	9	15	-1
O=C(NCCc1csc(-c2cccnc2)n1)c1ccc(Br)o1	-12%	-9%	25	-71*	6	-3
O=CC(=O)c1ccc(Br)cc1	1%	·	·	·	·	·
Cn1c(-c2ccc3c(c2)OCO3)cnc1N	-5%	?	-1	4	-75*	-1
CCN(Cc1ccccc1)C(=O)CN(c1ccc(OC)cc1)S(=O)(=O)c1c(C)nn(C)c1C	0%	·	·	·	·	·
SMILES	ClpP mod	p53 reactivator	TRPV1 PAM	KCNH2 WT inh	KCNH2 3.1 inh	TRPV1 agonist
CCn1c2c(c3cc(OCC(C)C)ccc31)CCCC2=O	28µM*	-6%	-2	-14	5	5
Cc1ccc(N2C(=O)c3ccc(C(=O)N4CCN(Cc5ccccc5)CC4)cc3C2=O)cc1	·	0%	14	-145*	-202*	1
O=C(c1cc(-c2cccc(O)c2)on1)N1CCCC1	·	?	-4	-228*	-188*	-1
CC(C)(C)c1ccc(/C=N/NC(=O)c2ccccn2)cc1	·	1%	3	1	5	83*
COc1ccc2[nH]c(=O)c(CN(c3ccccc3)S(=O)(=O)c3ccccc3)cc2c1	-9%	?	11	2	6	?
Cc1csc2ncc(C(=O)NCc3ccco3)c(=O)n12	20µM*	5%	26	-14	1	1
Cc1ccccc1-c1cc2nc(C)c(C)c(=O)n2[nH]1	29%	26%	-6	19	9	0
COc1cccc(CCc2ccccc2OCC(CN(C)C)OC(=O)CCC(=O)O)c1 (configuration not stated)	1%	·	·	·	·	·
Cc1ccnc2ccc(Br)cc12	1%	·	·	·	·	·
O=c1c2cc(NC(=S)NCCCN3CCC(Cc4ccccc4)CC3)ccc2nc2n1CCCCC2	3%	-3%	-3	-29	-72*	1
Cc1ccc(C(=O)NNC(=O)c2n[nH]c(=O)c3ccccc23)cc1C	·	10%	-4	6	-79*	1
CCn1ncc(CN2CCC(C(=O)Nc3cccc(-c4cccc(F)c4)c3)CC2)c1C	-1%	17%	?	-117*	-97*	0
CC1CCCCC1NC(=O)COC(=O)COc1ccccc1F (configuration not stated)	28µM*	4%	·	3	0	·
COc1ccc2c(C)cc(=O)[nH]c2c1	-22%	0%	-4	-5	-95*	2
CC(C)CCN1C(Nc2ccccc2)=NC[C@@H]1Cc1ccccc1	0%	·	10	5	0	4
CCCCN(C(=O)C(C)Oc1ccc(Br)cc1)c1c(N)n(Cc2ccccc2)c(=O)[nH]c1=O (configuration not stated)	28µM*	3%	-11	-2	-1	1
CCCN1CNc2c(c(=O)[nH]c(=S)n2CCc2cccc(C)c2)C1	-1%	·	·	·	·	·
CCOC(=O)CNC(=O)Nc1nnc(-c2ccc(OCC)cc2)o1	6.3µM*	2%	-4	-4	-15	3
O=C(Nc1ccc(Br)c(Br)c1)C1CCCO1 (configuration not stated)	·	·	·	6	7	·
CN(CCc1ccccc1)C(=O)c1ccc(NC(=O)Cc2ccc(NC(=O)C3CCN(C(=O)C4CC4)CC3)cc2)cc1	0%	·	·	3	-73*	·
Cn1c(-c2ccccc2O)cc2ccccc21	16µM*	27%	2	11	15	1
CCCn1c(=O)[nH]c(=O)c2c1nc(-c1ccc(OC(F)(F)C(F)C(F)(F)F)cc1)n2CCOC (configuration not stated)	28µM*	-5%	-9	-3	-37	3
